Results filed as inconclusive are left out. Where a call stands in place of a potency, no number is given. Active and inactive are the calls of the source. The call rests on the fitted dose curve; in most records, active means well fitted inhibition curve with a large enough effect; inconclusive means small, poorly fitted or top-dose-only effect; inactive means no such curve, though single readings can be large or run the other way.

This assay can be described thus: Primary qHTS for small molecule stabilizers of the endoplasmic reticulum resident proteome: Secreted ER Calcium Modulated Protein (SERCaMP) assay (AID 1508630). The conditions noted are these: SH-SY5Y GLuc-SERCaMP (Gaussia luciferase released on ER calcium loss) secretion, thapsigargin, luminescence; series mostly up to 38.4 µM. In outline: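 The SH-SY5Y reporter protocol was run at 3 concentrations up to 38.3 uM (primary) or 11 concentrations (follow-up): 16 h compound, 100 nM thapsigargin for 4 h, then extracellular luciferase luminescence.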
A general note: Quantitative high-throughput screening tests each substance at several concentrations.
In the case of `CC(C)[C@H]1C(=O)N[C@H](CO)Cc2c[nH]c3cccc(c23)N1C`, the Potency result was “inactive”.

Regarding `CC[C@@]1(O)C(=O)OCc2c1cc1n(c2=O)Cc2cc3ccccc3nc2-1`, the Potency result is “inactive”.

With `C[C@]12CC[C@H]3[C@@H](CCC4=CC(=O)CC[C@@]43C)[C@H]1CC[C@H]2OC(=O)CCC1CCCC1`, the Potency result was “inactive”.

On to `CN1[C@H]2CC(O)C[C@H]1[C@H]1O[C@H]12` (some centres not stated), for which the Potency result is “inactive”.

`CC(C)[C@]12O[C@H]1[C@@H]1O[C@]13[C@]1(O[C@H]1C[C@H]1C4=C(CC[C@@]13C)C(=O)OC4)[C@@H]2O`: the Potency entry was “inactive”.

Turning to `COC(=O)[C@@H](N)CCCN=C(N)N[N+](=O)[O-]`, the Potency entry is “inactive”.

For `CCN1C[C@]2(OC(=O)c3ccccc3NC(C)=O)CC[C@H](OC)[C@@]34[C@H]5CC6[C@@H](OC)C[C@](O)(C(C[C@@H]23)[C@@H]14)[C@@]5(O)[C@@H]6OC`, the Potency result was “inactive”.

As to `C#CC1(O)CCC2C3CCC4=CC(=O)CCC4(C)C3CCC21C` (configuration not stated), the Potency entry was “inactive”.

As to `Clc1ccccc1C(c1ccccc1)(c1ccccc1)n1cccn1`, the Potency result is “inactive”.

For `CN[C@@H]1Cc2cccc3[nH]c(=O)n(c23)C1`, the Potency entry was “inactive”.

For `COc1ccc2c(c[n+](C)c3c4cc5c(cc4ccc23)OCO5)c1OC`, the Potency result is “inactive”.

In the case of `C[C@](O)(COc1ccc(C#N)cc1)C(=O)Nc1ccc(C#N)c(C(F)(F)F)c1`, the Potency entry was “inactive”.

These data come from PubChem BioAssay (NCATS).
